In the library only some 1.7% were active in any assay of this set; here they are far more common.
Fam108B counter – blocks mouse Fam108B hydrolase in RBBP9 counter-screen; 0.33% of 300,000 active; recombinant Fam108B, FP-Rh probe fluorescence polarization; inhibition, % at 9.51 µM;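 active means inhibition above the screen mean inhibition plus 3 SD, computed separately per campaign, cut at about 18% in these data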;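 further: inhibitors lower polarization as less probe binds the enzyme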
LYPLA2 counter – counter-screen for PME1 inhibitors: inhibitors of human LYPLA2 | recombinant LYPLA2, FP-Rh probe fluorescence polarization | 0.38% of 320,000 active | inhibition, % at 5.9 µM | O95372;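 active means inhibition above the screen-wide mean plus 3 SD, limit set per campaign, cut at about 26% in these data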;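 further: 0% = LYPLA2 with DMSO and 100% = wells lacking LYPLA2 enzyme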
Target sequence (O95372 whole entry, looked up): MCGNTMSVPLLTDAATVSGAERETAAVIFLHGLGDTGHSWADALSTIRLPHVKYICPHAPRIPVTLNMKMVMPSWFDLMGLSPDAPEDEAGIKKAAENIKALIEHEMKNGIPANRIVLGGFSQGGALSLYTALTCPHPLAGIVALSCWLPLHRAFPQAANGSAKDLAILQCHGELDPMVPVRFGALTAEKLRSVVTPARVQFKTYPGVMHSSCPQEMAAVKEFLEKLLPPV
PME-1 inh – PME-1 (human) inhibition | inhibition, % at 5.9 µM | Q9Y570 | recombinant PME-1, FP-Rh probe fluorescence polarization | 0.53% of 320,000 active;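 active means inhibition above the campaign mean of all compounds plus 3 SD, cut at about 26% in these data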;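 further: competitive labeling of PME-1 active site by serine hydrolase directed probe; 0% = PME-1 with DMSO and 100% = wells lacking PME-1 enzyme; inhibitors block probe labeling so polarization falls and inhibition rises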
LYPLA1 counter – LYPLA1 (human) inhibition in PME1 counter-screen. O75608. recombinant LYPLA1, FP-Rh probe fluorescence polarization. inhibition, % at 5.9 µM. 0.16% of 320,000 active. AID 2174;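 active means inhibition above the mean of all tested compounds plus 3 SD, set per campaign, cut at about 14% in these data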;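 further: inhibitors block serine hydrolase probe labeling of LYPLA1 so polarization falls; 0% = enzyme with DMSO and 100% = wells lacking LYPLA1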
Target sequence (O75608 whole entry, looked up): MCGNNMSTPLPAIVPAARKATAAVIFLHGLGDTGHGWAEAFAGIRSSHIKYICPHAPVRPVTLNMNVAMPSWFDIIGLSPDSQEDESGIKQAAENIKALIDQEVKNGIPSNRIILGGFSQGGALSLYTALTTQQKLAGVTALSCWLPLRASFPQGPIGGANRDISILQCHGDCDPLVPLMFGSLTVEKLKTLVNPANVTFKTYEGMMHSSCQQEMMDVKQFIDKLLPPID
PAD4 FP inh – PAD4 (human) enzyme inhibition. Q9UM07. recombinant PAD4, RCA probe fluorescence polarization. inhibition, % at 6.36 µM. 0.41% of 330,000 active. AID 485272;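 active means percent inhibition above a cutoff equal to the mean of all tested compounds plus 3 SD, cut at about 15% in these data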;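 further: 0% = PAD4 with RCA probe and DMSO and 100% = probe without PAD4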
GSTO1 counter – GSTO1 inhibition, counter-screen for RBBP9 inhibitors; 1.1% of 300,000 active; inhibition, % at 5.96 µM; P78417; recombinant GSTO1, activity-based probe fluorescence polarization;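 active means inhibition above the campaign mean inhibition plus 3 SD, cut at about 35% in these data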;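 further: 0% = GSTO1-1 with DMSO and 100% = wells lacking GSTO1-1 enzyme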
Target sequence (P78417 whole entry, looked up): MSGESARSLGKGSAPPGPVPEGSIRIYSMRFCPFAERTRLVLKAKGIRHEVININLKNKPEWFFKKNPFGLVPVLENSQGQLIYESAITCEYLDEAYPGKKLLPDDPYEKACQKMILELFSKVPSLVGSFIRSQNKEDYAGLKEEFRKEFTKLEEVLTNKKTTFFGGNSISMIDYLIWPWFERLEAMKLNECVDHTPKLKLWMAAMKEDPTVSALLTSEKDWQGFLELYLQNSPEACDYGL
GSTO1 confirm – confirmation of human GSTO1 inhibitors; shares compounds with GSTO1 counter; recombinant GSTO1, probe fluorescence polarization; inhibition, % at 5.96 µM; 54% of 2,400 active; AID 2176;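 active means inhibition above the primary screen's cutoff, its mean inhibition plus 3 SD, cut at about 35% in these data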;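 further: loss of polarization as inhibitors block binding of rhodamine sulfonate ester activity probe; 0% = GSTO1 with DMSO and 100% = wells lacking GSTO1 enzyme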
Active calls of the source: *; x = no result shown.

SMILES | Fam108B counter | LYPLA2 counter | PME-1 inh | LYPLA1 counter | PAD4 FP inh | GSTO1 counter | GSTO1 confirm
CC(C)(C)C(=O)Nc1ccc(C(=O)CN2C(=O)NC3(CCOc4ccccc43)C2=O)cc1 (centres undefined) | x | 3.5 | 0.6 | -4.8 | -9.8 | x | x
Cc1cc(Cl)ccc1NC(=O)CCC(=O)N/N=C/c1cc([N+](=O)[O-])ccc1O | -1.1 | 1.3 | 4.4 | -1.1 | -2.2 | -3.3 | x
CCOC(=O)CCc1c(C)nc(SCC(=O)O)c(C#N)c1C | -6.6 | -4.1 | -1.4 | -6.3 | -3.0 | 4.0 | x
O=C(Cc1nnc(NC(=O)c2ccccc2)s1)N/N=C\c1ccc(O)c(O)c1 | 3.4 | 1.0 | -0.9 | -5.7 | -2.1 | 39.0* | 29.5
[O-][n+]1onc2c1CCC(=N/O)/C2=N\Nc1ccccc1 | 2.3 | -9.0 | 10.8 | -3.8 | 4.1 | 39.5* | 12.5
COc1ccc(NC(=S)NC(NC(=O)CCl)C(Cl)(Cl)Cl)c([N+](=O)[O-])c1 (centres undefined) | -2.9 | 1.7 | 0.3 | -3.9 | -3.8 | 91.7* | 96.8*
CCOC(=O)NC1c2ccccc2Oc2ccccc21 | 3.4 | 4.6 | -5.5 | 2.8 | -2.4 | 12.1 | x
CNc1ccc(Br)cc(C(=O)/C=C/c2cc(OC)ccc2OC)c1=O | 8.3 | 7.7 | 18.4 | -1.1 | -1.4 | 40.0* | 13.3
Brc1ccc(NC(c2ccccc2)c2ccncc2)cc1 (centres undefined) | 3.6 | 5.1 | -5.1 | 1.0 | -5.7 | 6.2 | x
CCN(CC)CCCNC1=C(Cl)C(=O)c2ccccc2C1=O | 2.9 | 4.8 | -0.3 | -3.0 | -9.8 | 65.6* | 47.0*
CC(C)(C)c1ccc(O)c(N)c1 | 1.6 | 0.4 | 2.7 | 2.7 | -14.6 | 38.4* | 1.0
CC(C)(C)c1ccc(C(=O)CSc2n[nH]c(=O)[nH]c2=O)cc1 | -0.4 | 2.6 | 6.6 | -2.6 | -2.5 | 7.1 | x
CCCC[n+]1ccn(C2=C([O-])c3ccccc3C(=O)/C2=N\S(=O)(=O)c2ccccc2)c1 | 0.0 | 1.7 | 8.9 | 2.9 | -1.1 | 67.9* | 65.8*
CC(C)OCCCNC1=C(Cl)C(=O)c2ccccc2C1=O | -1.5 | -5.2 | -0.2 | -1.6 | -10.9 | 63.9* | 8.9
CS/C(=N\S(=O)(=O)c1ccc(N)cc1)NS(=O)(=O)c1cccs1 | -7.9 | -2.4 | -0.8 | 1.2 | -9.1 | -0.4 | x
O=C(C[n+]1ccc(/C=C/c2ccccc2)cc1)c1ccc2c(c1)OCCO2 | -3.2 | 7.8 | -0.8 | -6.5 | -6.3 | 5.2 | x
Cc1oc2c(O)c(O)ccc2c(=O)c1-c1cnn(-c2ccccc2)c1 | 4.4 | 0.9 | 3.4 | -10.6 | 6.7 | 59.4* | 23.5
c1ccc(-c2ccc3c(c2)NCCN3)cc1 | 2.2 | 7.4 | 2.5 | 1.9 | 2.1 | 10.6 | x
COC(=O)c1cccc2c1NC(=O)C2=O | 1.2 | -2.6 | -8.0 | 3.5 | 2.5 | 50.5* | 1.2
CCc1ccc(NC(=O)C(C)Sc2ccc(S(=O)(=O)N3CCN(C)CC3)cn2)cc1 (centres undefined) | x | 5.2 | -4.9 | 0.6 | -4.8 | x | x
CCOC(=O)[C@@H]1[C@H]2COc3cc(OC)ccc3[C@H]2N2C(=O)N(c3ccc(C(F)(F)F)cc3)C(=O)[C@@]12C | -0.1 | -4.8 | -1.7 | -2.3 | 3.2 | -0.8 | x
CCCN1C(=S)c2ccccc2C1c1ccccc1 (centres undefined) | -5.9 | -0.1 | -7.8 | -2.9 | 3.2 | 60.1* | 1.3
COc1ccc2c3c(cccc13)N(C)N=C2C | 3.4 | 0.0 | 7.2 | -0.7 | 10.3 | 70.0* | 64.0*
COC1(OC)N=C(N)C2(C#N)C(c3cccc(Oc4ccccc4)c3)C12C#N (centres undefined) | 2.3 | -0.2 | -4.5 | -1.7 | -1.3 | 64.7* | 30.3
COc1ccccc1CNC(=O)CS(=O)(=O)Cc1ccccc1 | -0.5 | -3.4 | 3.3 | -2.0 | -2.5 | -8.3 | x
SMILES | Fam108B counter | LYPLA2 counter | PME-1 inh | LYPLA1 counter | PAD4 FP inh | GSTO1 counter | GSTO1 confirm
COC(=O)CN1C(=O)C2(C(C#N)=C(N)Oc3c2c(C)nn3-c2ccccc2)c2ccccc21 (centres undefined) | 3.7 | -2.0 | 4.0 | -3.5 | -3.0 | 41.7* | 15.1
O=C(OCC(=O)N1CCCCC1)c1cc(NS(=O)(=O)c2ccc(Cl)c([N+](=O)[O-])c2)ccc1O | 3.9 | 2.6 | -8.3 | -2.2 | -6.0 | 51.2* | 56.5*
O=C(NCCN1CCOCC1)NC1(C(F)(F)F)Oc2ccc(Cl)cc2O1 (centres undefined) | 0.0 | -7.1 | -2.2 | -1.5 | -4.2 | 49.2* | 6.5
CC(C)(C)OC(=O)NN=C(c1ccc(O)cc1)c1ccc(O)cc1 | -4.5 | 0.2 | -2.7 | 1.1 | -2.0 | -6.9 | x
CC(C)=NNC(=O)c1c(O)c2ccccc2[nH]c1=O | 2.4 | 0.7 | -3.0 | 2.0 | -2.6 | 42.0* | 4.4
CCCc1nnc(NC(=O)C2CC(=O)N(CCc3ccc(F)cc3)C2)s1 (centres undefined) | -2.1 | 1.5 | -9.3 | 0.2 | -2.8 | -2.0 | x
CCCCCCCCCCCC1=C(O)C(=O)C=C(O)C1=O | 14.9 | 9.4 | 20.1 | 0.3 | -2.4 | 79.4* | 65.8*
O=C(CCl)Nc1cc(-c2ccccc2)nn1-c1ccccc1 | -2.5 | 3.1 | -0.9 | -2.2 | -5.3 | 64.7* | 88.6*
C=CCn1c(O)c(N=NC(=S)Nc2ccccc2C)c2cc(S(=O)(=O)N3CCOCC3)ccc21 | 1.7 | -1.3 | 6.1 | -0.6 | 0.0 | 42.1* | 7.1
COc1cccc(N2CCN(Cc3ccsc3)CC2)c1 | 3.0 | 2.7 | -3.3 | 3.2 | 1.0 | 25.8 | x
CCOc1ccccc1N1CCN(C2=C(NS(=O)(=O)c3cccs3)C(=O)c3ccccc3C2=O)CC1 | 17.9 | 9.2 | 1.6 | 4.2 | -3.1 | 62.5* | 12.8
CC(=O)Nc1ccc(S(=O)(=O)NC2=C(N3CCN(C)CC3)C(=O)c3ccccc3C2=O)cc1 | 1.8 | -7.2 | -3.7 | -5.2 | -8.8 | 42.8* | 37.9*
O=C(Nc1ccc(Cl)cn1)c1ccc(COc2ccccc2Br)o1 | -11.8 | -7.6 | -17.5 | -6.3 | 1.2 | 62.9* | 3.0
CCOC(=O)c1c(CC(C)C)csc1NC(=O)CCl | -0.8 | -4.1 | -4.3 | -5.3 | 12.7 | 76.0* | 91.6*
O=C(N/N=C/c1ccc(F)cc1)c1cc(-c2ccco2)nc2ccccc12 | 6.1 | -10.4 | 4.8 | -13.0 | -1.1 | 57.3* | 22.5
O=C1[C@H]2[C@@H](c3ccc(F)cc3)N3C(=O)N(c4ccccc4)C(=O)[C@@]3(Cc3ccccc3)[C@H]2C(=O)N1C1CCCCC1 | 0.7 | 0.0 | -9.3 | -2.3 | -3.9 | -0.1 | x
COc1ccc(/C=C2\SC(=O)NC2=S)cc1OC | 10.3 | 2.0 | -0.7 | -0.7 | -9.8 | 61.5* | 72.1*
CC(NC(=O)c1cccs1)c1ccccc1 (centres undefined) | -1.2 | -4.4 | 0.2 | -2.3 | 0.6 | 63.3* | 5.2
CC(=O)c1cccc(N2C(=NC(=O)C3CCCCC3)SC3CS(=O)(=O)CC32)c1 (centres undefined) | -5.2 | 13.1 | -0.5 | 6.7 | -11.0 | -10.0 | x
CCOC(=O)C1=C(C)N(c2ccc(C)cc2)C(=O)/C1=C\c1ccc(O)c(OC)c1 | 4.1 | 6.3 | 0.7 | 4.0 | -3.9 | 46.1* | 7.0
CN1CCc2cccc3c2[C@H]1Cc1ccc(O)c(O)c1-3 | -4.6 | -3.0 | -8.5 | -4.2 | 5.9 | 88.6* | 5.7
Cc1cc(C)c(S(=O)(=O)N2CCCCC2CCNC(=O)C(=O)NCc2cccnc2)c(C)c1 (centres undefined) | -1.5 | -6.5 | -5.0 | -1.6 | -0.8 | 11.3 | x
